Screens: PubChem BioAssay, several laboratories
mHtt clearance – mutant huntingtin protein clearance; inhibition, % at 1.5 µM; HeLa Exon1htt(103Q)mCFP, aggregate imaging; zero = plate's median compound well; hit rate 0.42% among 47,000; AID 853;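 active = inhibition of aggregate fluorescence above about 70%, also judged a hit by eye on the cell image, limit read from the data, passing the limit was not always enough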;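 note: cells exposed to compound for three days before fixation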
M1 antagonist – antagonists of rat M1 muscarinic receptor | P08482 | CHO-M1 cells, Fluo-4 calcium, ACh EC80 antagonist mode; stronger effect = lower value | B-score at 10 µM | hit rate 3.4% among 64,000 | AID 628;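 active = calcium fluorescence response, raw or row-and-column corrected B-score, differing from the plate sample mean either way at a set confidence level, mostly lower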
M1 agonist – M1 muscarinic receptor agonism. hit rate 3% among 64,000. B-score at 10 µM. CHO-M1 cells, Fluo-4 calcium fluorescence, agonist mode; stronger effect = higher value;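 active = fluorescence rise, raw or as B-score row- and column-corrected plate score, outside the 99.7% band of its plate's samples, either direction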
D1 mod – allosteric modulators of human D1 dopamine receptor; P21728; HEK293 D1, CRE-luciferase, dopamine EC30 potentiation; actives deviate in either direction; B-score at 10 µM; hit rate 5.9% among 58,000; AID 641;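 active = luminescence count or its row- and column-corrected plate score outside the 99.7% band of the plate's sample wells, on either side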
Target sequence (P21728 whole entry, looked up): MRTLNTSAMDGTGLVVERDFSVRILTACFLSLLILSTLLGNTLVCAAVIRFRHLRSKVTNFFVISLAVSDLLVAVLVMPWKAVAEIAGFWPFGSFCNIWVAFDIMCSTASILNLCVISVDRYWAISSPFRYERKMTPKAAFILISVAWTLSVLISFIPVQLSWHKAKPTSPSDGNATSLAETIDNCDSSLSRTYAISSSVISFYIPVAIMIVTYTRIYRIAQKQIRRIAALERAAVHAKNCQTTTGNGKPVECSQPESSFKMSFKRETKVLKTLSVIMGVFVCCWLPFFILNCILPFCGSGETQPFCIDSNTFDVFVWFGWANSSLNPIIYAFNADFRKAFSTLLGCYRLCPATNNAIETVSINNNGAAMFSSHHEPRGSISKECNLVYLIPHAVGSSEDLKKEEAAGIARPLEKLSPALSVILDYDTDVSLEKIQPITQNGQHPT
The depositor's hits bear a star; i = inactive; ? = inconclusive; / = no result given. Sampled rows, rich in hits. Any-hit rate of the full collection: about 9.1%.

SMILES | mHtt clearance | M1 antagonist | M1 agonist | D1 mod
Cc1ccc(Nc2nc(C3CC3)cs2)cc1 | / | 0.11 | 0.37 | -4.9*
O=C(Nc1ccc(N2CCOCC2)cc1)c1cnsn1 | / | -0.089 | 0.0044 | -6.8*
CCCCOc1ccc(-c2nnn(C(C)(C)C(=O)OC)n2)cc1 | -8 | 1.5* | 0.3 | -1.1
CC1CCN(C2CC(=O)N(c3ccc(Br)cc3Br)C2=O)CC1 (configuration not stated) | / | 1.3 | 1.7 | 1.1
CN1CCN(C(=O)C(C(=O)c2ccc(F)cc2)n2ccccc2=O)CC1 (configuration not stated) | -20 | / | / | /
O=C(OCCNC(=O)c1ccc2ccccc2n1)c1ccc(F)cc1 | 70 | / | / | /
CC(C)C(=O)Nc1ccc(NC(=O)c2ccccn2)cn1 | / | 0.097 | -0.54 | -4.9*
CCN1C=CC(=C2C(=O)c3ccccc3C2=O)C=C1 | -74 | -0.066 | -0.049 | -8.8*
COc1ccc(C(CNC(=O)c2ccc(OCC3CCCO3)cc2)N2CCOCC2)cc1 (configuration not stated) | 3 | -0.031 | -0.16 | 1.2
O=C(Nc1nc(-c2nc3ccccc3s2)cs1)C1CC1 | / | 0.21 | 1.3 | -3.4*
O=C(CCC(=O)c1ccc[nH]1)c1ccc(Cl)cc1 | 75* | 0.19 | -0.35 | -1.4
CCC(=O)Nc1ccc2c(c1)ncn2-c1ccc(OC)cc1 | -57 | / | / | /
COc1ccc(Nc2nc3c(c(=O)n(C)c(=O)n3C)n2CCO)cc1 | / | -0.24 | 0.59 | 0.7
O=C1CC(=C2c3ccccc3-c3ccccc32)C(=O)N1CCN1CCN(c2cccc(Cl)c2)CC1 | 33 | / | / | /
CCCCOc1ccc(C(=O)NC)cc1 | 12 | 0.64 | -0.77 | -0.064
C=CCn1c(SCC(=O)NC2CCS(=O)(=O)C2)nc2scc(C3CC3)c2c1=O (configuration not stated) | -3 | -2.1 | 0.51 | 2.1
Cc1cc2ncn(S(=O)(=O)c3ccc(S(=O)(=O)N4CCCCCC4)cc3)c2cc1C | 71* | / | / | /
Cc1cc(C)n(-c2nc3c(c(=O)[nH]c(=O)n3C)n2CCc2ccccc2)n1 | -2 | 0.22 | 0.64 | 3.8
O=C(c1cccc(S(=O)(=O)N2CCCC2)c1)c1nnc(-c2ccncc2)o1 | / | -1.4 | -1.8 | 0.94
CC(=O)c1sc(NC(=O)C2COc3ccccc3O2)nc1C (configuration not stated) | i | -0.18 | -0.51 | -8.5*
CCC(=O)Nc1nn(C)c2nc3c(C)cccc3cc12 | / | 1.1 | 0.64 | -0.3
O=C(NCCc1ccccc1)c1ccc(Cl)nc1 | 39 | / | / | /
Cc1n[nH]c(=O)nc1NCC1CCCO1 (configuration not stated) | 76* | 0.62 | 0.28 | 0.63
COc1ccccc1NC(=O)CN1CCN(CC(=O)Nc2ccc3c(c2)OCO3)CC1 | / | 0.27 | -0.44 | 0.19
COc1ccc(OC)c(NC(=O)Cc2coc3cc(C)cc(C)c23)c1 | -40 | / | / | /
SMILES | mHtt clearance | M1 antagonist | M1 agonist | D1 mod
Cc1nc(NC2=NCN(Cc3ccc4c(c3)OCO4)CN2)nc2ccccc12 | / | -9.2* | 0.47 | /
COc1ccc(CN2CCN(C)CC2)cc1OCc1ccccc1 | 74* | 0.089 | -0.029 | -0.62
Cc1cc2c(c(Sc3ccccc3)n1)C(=O)OC2 | / | -0.19 | 0.84 | 2.5
O=C(Nc1ccc(N2CCCC2)c(Cl)c1)c1ccco1 | / | -0.45 | 1.2 | -4*
Cc1cc(N2CCN(C(=O)c3ccco3)CC2)nc(-c2ccccc2)n1 | / | / | / | -3.7*
O=C(COC(=O)CCCN1C(=O)c2ccccc2C1=O)Nc1ncc(Cl)cc1Cl | 72* | -0.11 | 0.52 | -0.19
COc1ccc(C2CC(c3ccc(Cl)cc3)Nc3nc(NC(=O)c4ccco4)nn32)cc1 (configuration not stated) | 75* | 0.17 | -0.81 | -0.085
CCn1c(=O)n(CCOC)c(=O)c2c3c(sc21)CCCC3 | / | -0.5 | 0.19 | 6.3*
CC1CCN(c2ncnc3c2cnn3-c2ccccc2)CC1 | / | -1.1 | -0.22 | -3*
CC1(C)Cc2c(sc3nc(SCC#N)n(C4CCCCC4)c(=O)c23)CO1 | / | 0.18 | -0.28 | 26*
CCCCN(C)CCCNC(=O)c1cccc(N2CCCC2=O)c1 | / | -0.98 | -0.54 | -5.8*
CCOc1ccc(-c2nnn(CC(=O)Nc3cccc(OC)c3)n2)cc1OCC | / | 0.13 | -0.87 | 13*
CCOC(=O)C1=C(C)Nc2nc(=S)[nH]n2C1c1ccc(Cl)cc1 (configuration not stated) | 16 | / | / | /
COC(=O)c1cccc(S(=O)(=O)N2CCC(C)CC2)c1 | 71* | 0.26 | -0.71 | 0.048
CCC(C#CCN1CCOCC1)(CC)OCCC#N | -14 | 0.21 | -0.29 | -0.06
O=C(Nc1ccc(-c2nc3ccccc3o2)cc1)C1CCCO1 (configuration not stated) | -1 | -0.7 | -1 | -5.2*
CCn1c(COc2cccc(C)c2C)nnc1SCC(=O)N1CCN(c2ccc(OC)cc2)CC1 | 7 | / | / | /
CCOC(=O)C(NCc1ccccc1OC)(NC(C)=O)C(F)(F)F (configuration not stated) | 15 | -0.0061 | -0.18 | -1.1
Cc1cc(C(=O)CN2C(=O)c3ccccc3S2(=O)=O)c(C)n1CC1CCCO1 (configuration not stated) | / | 0.67 | -0.27 | -5.7*
Nc1ncnc2c1ncn2CCN1CCOCC1 | 63 | 0.54 | 0 | -0.32
CCc1nnc(NC(=O)c2ccc(OC)cc2OC)s1 | -22 | 0.77 | 0.83 | -4.8*
CCOC(=O)C1CCCN(C(=O)C(C)Oc2ccc(Cl)cc2Cl)C1 (configuration not stated) | / | 0.14 | 4.5* | 0.14
CCOCCCn1c(=N)c(C(=O)Nc2cc(C)on2)cc2c(=O)n3ccccc3nc21 | 44 | -0.18 | 5.9* | 1.5
Cc1ccc(CC(=O)Nc2ccccc2N2CCOCC2)cc1C | 23 | / | / | /
CC(=O)OCC1OC(n2ccc(=O)[nH]c2=O)C(O)C1O (configuration not stated) | / | -0.2 | 0.15 | 0.51
SMILES | mHtt clearance | M1 antagonist | M1 agonist | D1 mod
CCn1c(=O)c2cc(C(=O)N3CCN(C(=O)c4ccco4)CC3)sc2c2ccccc21 | / | -1.4 | 5.2* | -1.3
CC(NC(=O)C1CCCN(S(=O)(=O)c2cnc[nH]2)C1)c1ccccc1 (configuration not stated) | ? | 0.63 | 0.61 | -0.029
Cc1cccc(-n2nc3c(c2NC(=O)c2ccc(Br)o2)CSC3)c1 | -20 | 0.21 | 0.26 | 0.85
Cc1noc(C)c1CSc1nc2ccccc2c(=O)n1-c1ccccc1 | -41 | -0.27 | -0.78 | 5.3*
CC1(C)OC(=O)C(=CNC(Cc2c[nH]c3ccccc23)C(=O)O)C(=O)O1 (configuration not stated) | -8 | -0.23 | 0.15 | 0.29
Cc1ccc2c(COC(=O)C3=COCCO3)cc(=O)oc2c1 | / | 0.02 | -1.4 | -4.8*
CCC(=O)Nc1c2c(nn1-c1ccc(OC)cc1)CS(=O)C2 (configuration not stated) | ? | -0.14 | 1.2 | -0.63
Cn1cc(/C=N/n2cnc3scc(-c4ccccc4)c3c2=O)c2ccccc21 | / | -0.74 | 0.64 | -0.06
Cc1noc(/C=C/N(C)C)c1S(=O)(=O)N1CCC(C(=O)O)CC1 | / | -0.85 | -0.1 | 0.42
CC(C)(C)C(=O)CNS(=O)(=O)c1ccc(S(=O)(=O)NC2CCCC2)cc1 | -10 | -0.16 | 0.34 | -0.46
CCCn1c(SCC(=O)N2CCN(c3ccccc3)CC2)nc2ccccc2c1=O | / | 1.9* | 0.91 | -1.1
COc1ccc(C2C(C(=O)N3CCN(c4ccccn4)CC3)CC(=O)N2c2ccc(OC)cc2)cc1 (configuration not stated) | 12 | -0.34 | 1.1 | -3.1*
CC(CNC(=O)CC(C)(C)C)NC(=O)CC(C)(C)C (configuration not stated) | 49 | / | / | /
